In PubChem BioAssay (NCI) one finds growth inhibition data, which are given here for 8 molecules.

Compounds without any hit were thinned out: in the full panel of roughly 79,000, 15% have a hit. Values without a mark were called inactive. Activity calls are given as the source filed them. Cut-off read from the data, not from the text of the source: active = growth inhibition above about 70%; inactive = the rest.

The test in a line: NCI Yeast Anticancer Drug Screen. Data for the CLN2oe strain (AID 163).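 Note: 0% = growth of vehicle-only control cultures.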 The following applies: S. cerevisiae CLN2oe strain, hits give high values. How it is done:
Growth inhibition of yeast strains with defined genetic alterations is measured as a screen for potential anti-cancer activity. Selected strains with alterations in DNA damage repair or cell cycle control were exposed to compounds and growth inhibition was measured relative to vehicle treated controls. The strain used in this assay is CLN2oe

On to `O=C1OC(CCl)CN1/N=C/c1ccc([N+](=O)[O-])o1` (stereo not given), for which the growth inhibition is -7% (at 1.2 µM); -8% (at 3.7 µM); -6% (at 11.0 µM); -7% (at 33.0 µM); -2% (at 100.0 µM).

Regarding `CN(C)C[C@H]1CC[C@@H](CN(C)C)C1=O`, the growth inhibition (at 1.2 µM) is -4%; the growth inhibition (at 3.7 µM) was 0%; the growth inhibition (at 11.0 µM) was 9%; the growth inhibition (at 33.0 µM) is 29%; the growth inhibition (at 100.0 µM) is 64%.

Consider `CCC[CH2][Ge]([CH2]CCC)([CH2]CCC)[O]C(=O)C(OC)c1ccccc1` (stereo not given), for which the growth inhibition is -6% (at 1.2 µM); 1% (at 3.7 µM); 6% (at 11.0 µM); 41% (at 33.0 µM); 98% (active) (at 100.0 µM).

Regarding `CCCCN1C(=O)N(c2ccc(OCC)cc2)C2N(CCCC)C1C(C)(C)C2(C)C` (stereo not given), the growth inhibition reads like this: (at 1.2 µM) -10%; (at 3.7 µM) -9%; (at 11.0 µM) -10%; (at 33.0 µM) -10%; (at 100.0 µM) 0%.

For the molecule `CCN(CC)CCNc1ccc([N+](=O)[O-])c2nc3ccc(OC)cc3c(N)c12`, the growth inhibition by setting is: (at 1.2 µM) 10%; (at 3.7 µM) 15%; (at 11.0 µM) 22%; (at 33.0 µM) 25%; (at 100.0 µM) 64%.

As to `C/C(=N\O)C1CC2C=C(C#N)C1N(Cc1ccccc1)C2` (stereo not given), the growth inhibition reads like this: (at 1.2 µM) -5%; (at 3.7 µM) -14%; (at 11.0 µM) -7%; (at 33.0 µM) -2%; (at 100.0 µM) -2%.

For `NC(=O)NN=C(CS)CS`, the growth inhibition by setting is: (at 1.2 µM) -9%; (at 3.7 µM) -11%; (at 11.0 µM) -10%; (at 33.0 µM) 0%; (at 100.0 µM) 11%.

Consider `COc1cc(CC2CC(c3ccc4c(c3)OCO4)OC2=O)cc(OC)c1OC` (stereo not given), for which the growth inhibition is, setting by setting: (at 1.2 µM) 2%; (at 3.7 µM) 1%; (at 11.0 µM) 5%; (at 33.0 µM) 7%; (at 100.0 µM) 15%.
